Sampled rows, rich in hits. Any-hit rate of the full collection: about 17%.
DT40 TDP1 CPT = qHTS for Inhibitors of human tyrosyl-DNA phosphodiesterase 1 (TDP1): qHTS in cells in presence of CPT. chicken DT40 Tdp1-/-;hTDP1 cells + 20 nM CPT, ATP luminescence, 48 h. Potency, µM (series often up to 46.2 µM), hits mostly inhibitors. actives 12% (n = 420,000). AID 686979, 2013; further: nearly all actives have a fitted effect of over 55% in size
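Cell growth measured by CellTiter-Glo luminescence after a minimum 48 h, 37 C compound exposure with 20 nM CPT in Tdp1-knockout DT40 cells stably expressing hTDP1, seeded 400/well; qHTS titration format.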
DT40 TDP1 no CPT = qHTS for Inhibitors of human tyrosyl-DNA phosphodiesterase 1 (TDP1): qHTS in cells in absence of CPT. DT40 Tdp1-/- hTDP1 cells, no CPT, ATP luminescence, 48 h. Potency, µM (highest dose often 46.2 µM), usual class: inhibitors. actives 15% (n = 420,000); further: nearly all actives have a fitted effect of over 55% in size
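Cells were dispensed at 400 per well, compounds added by pin tool, plates incubated ≥48 hr at 37 °C, then CellTiter-Glo added for 30 min at room temperature before luminescence reading. Line: DT40 Tdp1-/- complemented with hTDP1; camptothecin omitted.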
TDP1 inh = qHTS Assay for Inhibitors of Tyrosyl-DNA Phosphodiesterase (TDP1). Tyrosyl-DNA phosphodiesterase 1 (Homo sapiens), Q9NUW8. recombinant TDP1, AlphaScreen DNA substrate cleavage. Potency, µM (highest dose often 130 µM), actives largely listed as inhibitors. actives 0.28% (n = 350,000); further: nearly all actives have a fitted effect of over 40% in size
Target sequence (Q9NUW8 whole entry, looked up): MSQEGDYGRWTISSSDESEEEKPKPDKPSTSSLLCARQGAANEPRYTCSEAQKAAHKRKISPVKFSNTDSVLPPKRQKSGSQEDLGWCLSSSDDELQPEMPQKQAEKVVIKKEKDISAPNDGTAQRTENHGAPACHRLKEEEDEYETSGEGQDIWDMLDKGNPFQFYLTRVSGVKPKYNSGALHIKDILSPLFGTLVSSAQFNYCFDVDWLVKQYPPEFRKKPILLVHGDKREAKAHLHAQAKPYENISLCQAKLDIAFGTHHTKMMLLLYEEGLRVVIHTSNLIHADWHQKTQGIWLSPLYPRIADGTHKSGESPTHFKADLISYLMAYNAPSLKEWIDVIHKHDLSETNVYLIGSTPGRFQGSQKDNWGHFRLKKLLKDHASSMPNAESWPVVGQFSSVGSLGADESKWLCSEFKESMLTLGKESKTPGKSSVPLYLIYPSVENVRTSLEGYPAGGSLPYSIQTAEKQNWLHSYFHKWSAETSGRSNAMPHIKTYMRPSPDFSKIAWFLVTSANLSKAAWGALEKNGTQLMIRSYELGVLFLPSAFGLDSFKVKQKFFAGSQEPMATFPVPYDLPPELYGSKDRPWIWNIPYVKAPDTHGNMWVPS
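Steps: enzyme plus compound, 15 min RT; add biotin/phosphotyrosine-FITC oligonucleotide (15 nM final), react 5 min; add donor/acceptor beads (10 ug/ml final), 10 min; read AlphaScreen. Tdp1 at 1 nM final.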
ClpP mod = qHTS Assay for Activators of ClpP. Potency, µM (series often up to 57.5 µM). purified B. subtilis ClpP, FRET peptide cleavage, 20 min. actives 1.9% (n = 340,000). ATP-dependent Clp protease proteolytic subunit (Bacillus subtilis (strain 168)), P80244. AID 651965, 2013; active means well fitted falling curve with a large enough effect; inconclusive means small, poorly fitted or top-dose-only effect; inactive means no such curve, though single readings can be large or run the other way; further: the source files actives as falling curves though it sought activators and does not explain the sign; nearly all actives have a fitted effect of over 65% in size
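Buffer: 100 mM Tris/HCl pH8, 100 mM KCl, 0.05% low protease BSA, 2.5% glycerol, 0.01% Tween-20. ClpP 10 microg/mL final; 20 min RT; delta FRET normalized to ADEP and DMSO controls.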
A number is an active result; n = inactive; u = inconclusive; x = no result shown; [ ] = another dose, or the depositor's remark. Unless noted, the call rests on the fitted dose curve; in most records, active means well fitted curve in the direction sought with a large enough effect; inconclusive means small, poorly fitted or top-dose-only effect, or another doubt; inactive means no such curve, though single readings can be large; an effect the other way counts as inactive or inconclusive.

SMILES	DT40 TDP1 CPT	DT40 TDP1 no CPT	TDP1 inh	ClpP mod
CCC/C=C1\CCCOC(C(=O)NCc2ccccc2)(C(F)(F)F)C1 (centres undefined)	x	x	n	x
CCOc1ccc(N(CC)S(=O)(=O)N2CCCC(C(=O)NCc3ccccc3OCC)C2)cc1 (centres undefined)	u	16.4µM	n	n
O=C(CCC(=O)CCN1CCCCC1)CCN1CCCCC1	13µM	21µM	n	n
COc1ccc(CC2(CO)CCN(Cc3ccncc3)CC2)cc1	n	n	n	x
CCC(C)Sc1cccc(-c2nc3cnccn3c2NC2CCCCC2)c1 (centres undefined)	21µM	16µM	n	u
CC(NC(=O)C1CCN(S(=O)(=O)c2ccc3c(c2)oc(=O)n3C)CC1)c1ccccc1 (centres undefined)	n	n	n	n
Cc1oc(-c2cccc(Cl)c2)nc1CN1CCC(C(=O)NCCCN2CC(C)CC(C)C2)CC1 (centres undefined)	u	21µM	n	n
NNc1ccccc1C(F)(F)F	n	n	50.1µM	n
CCOc1ccc2nc(C)cc(Nc3cccc([N+](=O)[O-])c3)c2c1	3.26µM	11.6µM	n	n
Cc1ccc2nc(-c3cccc(Br)c3)c(Cc3ccccc3C(F)(F)F)n2c1	n	u	x	u
CCOc1ccc(NC(=O)CCS(=O)(=O)c2cccc3nonc23)cc1	n	n	n	n
CCc1ccc(NC(=O)C(=O)NCC(c2ccc3c(c2)OCO3)N2CCN(C)CC2)cc1 (centres undefined)	u	16.4µM	n	n
C=CCOc1ccc(C(=O)CC)cc1OC	n	n	n	x
Cc1cccn2c(=O)c(C=O)c(Cl)nc12	2.6µM	2.3µM	n	n
Cc1cc(C)cc(NC(=O)c2cccc(NC(=O)c3ccco3)c2)c1	u	29µM	x	n
CC(O)CN(C)C (centres undefined)	n	n	n	x
O=C(CSc1nc(O)cc(=O)n1-c1ccc(Cl)c(Cl)c1)Nc1ccc(Cl)cc1Cl	n	n	n	n
CC1(C(=O)O)CCCN(C(=O)c2cccnc2Oc2ccccc2)C1 (centres undefined)	n	n	x	n
O=C(CN1CCN(C(=O)C2CCN(C(=O)/C=C/c3ccccc3)CC2)CC1)Nc1ccccc1Cl	u	18.4µM	n	x
c1ccc2cc(C3OCC4(CCCC4)CO3)ccc2c1	u	n	x	n
COc1ccc(N2CCN(C3CCCN(C(=O)C4=C(C)OCCO4)C3)CC2)cc1 (centres undefined)	n	n	n	n
COc1cc(C(C)=O)ccc1COc1ccc(C(=O)OCC(=O)NC2CCS(=O)(=O)C2)cc1OC (centres undefined)	u	20.6µM	n	n
COc1cccc(NC(=O)C2CC2)c1	5.8µM	n	n	n
O=C(O)c1ccccc1C(=O)c1cccc2ccccc12	n	n	x	n
CCCOc1c(Br)cc(C(=O)OCc2cc(=O)n3ccsc3n2)cc1OC	5.8µM	10µM	x	n
SMILES	DT40 TDP1 CPT	DT40 TDP1 no CPT	TDP1 inh	ClpP mod
CCOc1ccccc1NC(=O)/C=C/C(N)=O	4.11µM	4.11µM	n	n
O=Nc1nc2ncccn2c1-c1ccccc1	0.092µM	0.52µM	x	n
CCOC(=O)C1=CCN(S(=O)(=O)c2ccc(F)cc2)C1c1ccccc1 (centres undefined)	u	20.6µM	x	n
COc1ccc(OC)c(CNC(=O)c2ccc(Sc3ccc(C)cc3)c(N)c2)c1	23µM	21µM	n	n
COc1ccc(C(=O)N(Cc2ccccc2)Cc2ccccc2)cc1COc1ccc(NC(C)=O)cc1	x	x	n	x
CCC(C)NC(=O)CSc1nc2n[nH]c(C)c2c(=N)n1-c1cc(Cl)ccc1C (centres undefined)	u	16µM	n	n
O=C(NCC1CCC2(CCN(Cc3cccn3-c3ccc(Cl)cn3)CC2)O1)c1ccccc1 (centres undefined)	n	n	x	x
COc1ccc(N2CCN(C(c3ccccc3)c3sc4nc(-c5ccco5)nn4c3O)CC2)cc1 (centres undefined)	u	u	n	n
Cn1c(=O)n(C)c2cc(N3CCCCC3)c(NC(=O)c3c(F)cccc3F)cc21	13µM	26µM	n[12.3 µM]	n
COc1cc(OC)cc(-c2sc3ccc(OC)cc3c2C#CC(C)(C)O)c1	n	n	n	n
CC(C)n1c(N2CCN(CC(=O)Nc3ccc4c(c3)OCCO4)CC2)nc2ccccc21	u	u	n	n
CN1/C(=C\C=N\NC(=O)c2cccnc2)C(C)(C)c2ccccc21	n	u	n	n
COc1ccc2c(c1)sc1ncc(C(=O)NCc3cccc(C)c3)c(=O)n12	n	n	n	n
O=C(CCc1ccccc1)N1CCN(c2ccc([N+](=O)[O-])cc2)CC1	u	23.1µM	n	n
CCC/C=C(\CCC)C(NS(=O)(=O)c1cccc2cccnc12)c1ccc(C(=O)OC)cc1 (centres undefined)	u	23µM	n	n
O=C(CCN1N=C(c2ccccc2)CCC1=O)NCC1COc2ccccc2O1 (centres undefined)	n	n	x	n
Cc1ccc(NC(=O)c2ccncc2)cc1S(=O)(=O)N(C)C	n	n	n	n
CC1=C(C(=O)OC2CCCCC2)C(c2ccc(F)cc2)NC(=O)N1 (centres undefined)	n	u	x	x
O=C(Oc1cccccc1=O)c1ccccc1	18.4µM	20.6µM	n	n
Cc1ccc(S(=O)(=O)N(CC(=O)NCc2cccnc2)c2ccc(F)cc2)cc1	n	18µM	n	x
CCOC(=O)c1c(-n2c(C)cc(C=O)c2C)sc2c1CCCC2	15.8µM	u	n	n
CCOc1ccc(CNn2cnnc2)cc1	16µM	u	x	x
COC(=O)c1ccc2nc(-c3ccc(Cl)cc3)c(Cc3ccsc3)n2c1	u	12µM	x	u
COc1ccc(CN(Cc2cc3cccc(C)c3[nH]c2=O)C(=O)N(C)C)cc1	n	n	n	n
Cc1cccc2cc3c(nc12)SC(=NCC1CCCO1)N(Cc1ccco1)C3 (centres undefined)	u	23µM	n	u
CCN(CC)c1ccc(-n2nc3cc(C)c(NC(=O)c4ccccc4C)cc3n2)c(C)c1	16µM	21µM	n	n
Cc1ccc2c(C(=O)N3CCN(c4ccccc4)CC3)cc(-c3cccnc3)nc2c1C	u	13µM	n	x
COc1ccc(C=Cc2ccc3ccccc3n2)c(OC)c1	n	23µM	x	n
Cc1ccc(C(=O)Nc2sc3c(c2C(=O)O)CCCCC3)o1	u	15µM	n	n
COC(=O)c1cc(C(=O)c2cc(Cl)ccc2O)coc1=N	u	n	n	n

Compound activity (PubChem)
